# PubChem BioAssay (NCATS)
# Records with an inconclusive call do not appear. A call without a number means that no potency is given here. Calls of active or inactive are those of the source. Calls follow the shape of the dose curve; as a rule, active = well fitted inhibition curve with a large enough effect; inconclusive = small, poorly fitted or top-dose-only effect; inactive = no such curve, though single readings can be large or run the other way.
# Molecular target: Furin (Homo sapiens) (UniProt P09958)
# Sequence (P09958 whole entry, looked up): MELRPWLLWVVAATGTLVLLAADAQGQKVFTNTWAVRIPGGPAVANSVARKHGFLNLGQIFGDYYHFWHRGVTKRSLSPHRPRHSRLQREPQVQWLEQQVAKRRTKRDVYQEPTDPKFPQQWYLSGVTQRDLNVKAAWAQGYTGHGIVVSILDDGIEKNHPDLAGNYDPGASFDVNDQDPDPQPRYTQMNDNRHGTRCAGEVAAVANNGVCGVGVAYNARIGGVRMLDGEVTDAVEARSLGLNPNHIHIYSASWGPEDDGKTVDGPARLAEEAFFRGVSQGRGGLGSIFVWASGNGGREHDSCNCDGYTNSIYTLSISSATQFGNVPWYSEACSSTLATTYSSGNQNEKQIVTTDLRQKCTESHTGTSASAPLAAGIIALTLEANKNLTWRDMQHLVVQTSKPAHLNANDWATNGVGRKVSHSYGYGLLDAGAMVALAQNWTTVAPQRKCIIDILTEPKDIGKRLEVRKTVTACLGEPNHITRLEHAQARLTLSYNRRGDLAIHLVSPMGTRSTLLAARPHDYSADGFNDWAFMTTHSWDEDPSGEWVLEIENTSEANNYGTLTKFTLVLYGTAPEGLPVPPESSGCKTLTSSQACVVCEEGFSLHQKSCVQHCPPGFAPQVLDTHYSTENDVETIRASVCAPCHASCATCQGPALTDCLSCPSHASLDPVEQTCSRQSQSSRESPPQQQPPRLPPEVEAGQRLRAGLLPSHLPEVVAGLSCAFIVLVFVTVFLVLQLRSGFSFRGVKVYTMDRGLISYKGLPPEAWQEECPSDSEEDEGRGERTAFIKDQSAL
# Experiment: Furin counterscreen qHTS for Zika virus inhibitors (AID 1347149); also: nearly all actives have a fitted effect of over 70% in size
# Conditions: furin enzymatic counterscreen, fluorogenic substrate; series mostly up to 57.5 µM
# Description: Avindra Nath, Ph.D., National Institute of Neurological Disorders and Stroke (NINDS), Bethesda, MD
# Radhakrishnan Padmanabhan, Ph.D., Georgetown University (GU), Washington D.C.
# Zika Virus causes congenital defects, including microcephaly and is associated with Guillain-Barre syndrome, eningoencephalitis and myelitis in infected adult. […] Using a target-based approach, we hope to establish a screening paradigm to uncover novel, cell-active NS2B-NS3 protease (Zika Virus) specific inhibitors from NCATS' collection of small molecules using qHTS.
# Four assay panel was created to identify potential Zika Virus inhibitors. Namely, (1) GU unlinked NS2B-NS3 AMC tagged protease qHTS, (2) GU unlinked NS2B-NS3 Rhodamine tagged protease qHTS, (3) NINDS linked NS2B-NS3 AMC tagged protease qHTS, (4) NINDS linked NS2B-NS3 Rhodamine tagged protease qHTS. Active compounds were re-acquired and re-screened to confirm inhibition. Inhibitors were further screened against various confirmatory and counterscreens in dose response format.
# Early Translation Branch (ETB)
# National Center for Advancing Translational Sciences (NCATS), Rockville, MD
# National Institute of Health (NIH), Bethesda, Maryland
# 1536-well Furin BOC-RVRR-AMC Protocol:
# Human recombinant Furin Serine Protease was purchased from Peprotech (catalog #450-47; full length; Rocky Hill, NJ). Briefly, 3 microL of enzyme (final concentrations of 5 nM), in assay buffer (100 mM HEPES pH 7.0, 1 mM CaCl2 with 0.01% Triton X-100) were dispensed into a 1,536-well solid-bottom black plate (Greiner Bio One, Monroe, NC). Twenty-three nL of compounds (final concentration range 7.28 nM to 114 microM) or control Furin Inhibitor I (Dec-RVKR-CMK; final concentration range 0.248 nM to 8.12 microM) were transferred via Wako Pin-tool (Wako Automation, Richmond, VA). Samples were incubated (RT, protected from light) for 15 minutes followed by a 1 microL substrate addition of BOC-RVRR-AMC (final concentration of 2 microM; Km = ~15 muM90). Plates were then read immediately on a ViewLux High-throughput CCD imager (PerkinElmer, Waltham, MA) equipped with standard UV fluorescence optics (340(30) nm excitation, 450(20) nm emission), then incubated (37C, protected from light) for 15 or 30 minutes (~9% conversion). The change in fluorescence intensity over the 15-minute reaction period was normalized against no-inhibitor and no-enzyme controls and the resulting percent inhibition data were fitted to a 4-parameter Hill equation. Furin Inhibitor I was used as intraplate control.
# Potency is read from the fitted curve at half-maximal effect.
row,SMILES,Potency
1,O=C(Nc1ccccc1)Nc1ccc(-c2ccc(C(=O)C3CCCC3C(=O)O)cc2)cc1 (configuration not stated),55.5 µM (active)
2,C=C1C2CCC3C(CCC4[C@@]3(C)CCC[C@@]4(C)C(=O)O)(C2)[C@@H]1OC(=O)/C(C)=C\C (some centres not stated),inactive
3,C=CC1(C)C=C2CC[C@H]3[C@@](C)(C(=O)O)CCC[C@]3(C)C2CC1 (some centres not stated),inactive
4,O=C(O)CC1CCC(c2ccc(-c3ccc(Nc4ccc(C(F)(F)F)nc4)cn3)cc2)CC1 (configuration not stated),78.4 µM (active)
5,CC1C(O)C(O)C2C(C(=O)OCCc3ccc(O)cc3)=COC(O[C@@H]3O[C@H](CO)[C@@H](O)[C@H](O)[C@H]3O)C12 (some centres not stated),inactive
6,CC1(C)CC=C(c2cnc3ccccc3c2)c2cc(C(=O)Nc3ccc(C(=O)O)cc3)ccc21,44.1 µM (active)
7,COc1cc(/C=C/c2ccccc2)c(C(=O)O)c(O)c1CC=C(C)C,19.3 µM (active)
8,Cc1ccccc1NC(=O)Nc1ccc(CN2C(=O)N([C@@H](CC(C)C)C(=O)N[C@@H](CC(=O)O)c3ccccc3)C(=O)C2(C)C)cc1,inactive
9,COc1cccc(CNc2ccc(S(=O)(=O)Nc3nc4ccccc4s3)cc2)c1O,inactive
10,O=C(O)C1(c2ccc(-c3ccc(Cl)c(Cl)c3)c(F)c2)CC1,inactive
11,C/C(=C\CC/C(C)=C/CC[C@]1(C)CCc2cc(O)cc(C)c2O1)CC/C=C(\C)C(=O)O,inactive
12,COc1cccc(OC)c1-c1cc(C(=O)N[C@@H](CC(C)C)C(=O)O)nn1-c1ccnc2cc(Cl)ccc12,inactive
13,CC(=O)OC12CC(C)C(OC(=O)c3ccccc3)C1/C=C(/C)C(OC(=O)c1ccccc1)CC(=O)C(C)(C)/C=C/C(C)C2=O (configuration not stated),inactive
14,CCc1nnc(NS(=O)(=O)c2ccc(NC(=S)NC(=O)/C=C/c3ccc(F)cc3)cc2)s1,inactive
15,Cc1ccc2[nH]c(=O)c(C3=NN(C(=O)CCC(=O)O)C(c4ccc(Br)cc4)C3)c(-c3ccccc3)c2c1 (configuration not stated),69.8 µM (active)
16,CC(C)CC(c1c(O)c(C=O)c(O)c(C=O)c1O)C1CCC(C)(O)C2CC(C(C)(C)O)CCC12C (configuration not stated),inactive
17,C=C1C2CCC3CC2(CC(O)C2(O)C1CC(OC1OC(CO)C(O)C(O)C1O)C2(C)C)CC3(C)O (configuration not stated),inactive
18,C=C1CCC2C(C)(C)CCC[C@]2(C)[C@H]1CC/C(C)=C/C(=O)O (some centres not stated),inactive
19,COc1cc(Nc2ccc([N+](=O)[O-])cc2C(=O)O)cc2ccccc12,inactive
20,COc1cc2c(c(O)c1OC/C=C(\C)CC/C=C(/C)CCC=C(C)C)CN(C(CCC(=O)O)C(=O)O)C2=O (configuration not stated),inactive
21,COc1cc(Nc2nc3ccccc3nc2NS(=O)(=O)c2cccc(NC(=O)c3ccc(C)c(OC)c3)c2)cc(OC)c1,inactive
22,C/C=C/C=C/C=C/C(=O)O[C@@H]1[C@@H](OC)C2=C(C(=O)N(C(CCC(=O)O)C(=O)O)C2)[C@@]2(C)CCCC(C)(C)[C@H]12 (some centres not stated),inactive
